Bioassay records from PubChem.
Sa helicase inh – blocks Staphylococcus aureus DNA helicase; purified S. aureus helicase, fluorescence unwinding assay; inhibition, % (no concentration beside the values); hit rate 0.05% among 120,000; AID 485395; in the data active = inhibition above about 25%, passing the limit was not always enough;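 also: 0% = mean of negative control wells and 100% = mean of positive control wells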
Sa growth inh – blocks Staphylococcus aureus growth; S. aureus RN4220 growth, OD600, 20 h, 42 °C; hits give low values; relative growth, % (no concentration beside the values); hit rate 0.53% among 170,000;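 active = relative growth at most 50% at the other temperature and 20+ points below 30 °C, or under 10% at both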
Active calls of the source: *; / = no result shown. Only some compounds are listed: those with a hit (about 0.52% of all), similar ones and a draw of the others.

SMILES	Sa helicase inh	Sa growth inh
Cc1[nH]c2ccc(C(=O)NC3CC3)cc2c1C	2	115
Cn1nc(-c2cccs2)cc1N	/	117
O=C(CSc1nc(=O)n(CCN2CCOCC2)c2c1CCCC2)Nc1cccc(C(F)(F)F)c1	-15	93
CCN(CC)C(=O)c1c2c(nc3ccccc13)CCCC2	20	/
CC(C)N(Cc1nnc(-c2ccccc2)o1)C(=O)/C=C/c1cccs1	-7	94
O=C1C(Sc2ncn[nH]2)=C/C(=N/S(=O)(=O)c2ccc(F)cc2)c2ccccc21	-15	1.1*
CN(C)/C(=N\O)c1nonc1N	3	104
COC(=O)c1ccc(COC(=O)c2cc(OC)c(OC)cc2NC(=O)c2ccco2)cc1	7	102
CO[C@@H]1[C@@H](O[C@@H]2O[C@H](C)[C@@H](O[C@H]3C[C@@](C)(O)[C@H](O)[C@H](C)O3)[C@H](N(C)C)[C@H]2O)[C@@H](CC=O)C[C@@H](C)[C@@H](O[C@H]2CC[C@H](N(C)C)[C@@H](C)O2)/C=C/C=C/C[C@H](C)OC(=O)C[C@H]1O	/	21
CC[C@H]1OC(=O)[C@H](C)[C@@H](O[C@H]2C[C@@](C)(OC)[C@@H](O)[C@H](C)O2)[C@H](C)[C@@H](O[C@@H]2O[C@H](C)C[C@H](N(C)C)[C@H]2O)[C@](C)(O)C[C@@H](C)C(=O)[C@H](C)[C@@H](O)[C@]1(C)O	/	-0.9*
C#CCNC(=O)NC1CCCN(S(=O)(=O)c2ccc(C)cc2)C1 (stereo not given)	11	109
COc1ccccc1C(CC(=O)N1CCCC1)c1ccc2c(c1)OCO2 (stereo not given)	1	92
COc1ccc(CCNC(=S)Nc2ccc(N3CCOCC3)c3nonc23)cc1OC	5	101
S=C(S)N1CCCC1	-5	1.7*
CC(O)CN=c1cc(-c2ccccc2)oc2ccc(Cl)cc12 (stereo not given)	39	68
O=c1[nH]cc(F)c(=O)[nH]1	/	-0.5*
CC(=O)NC(C(=O)N1CCN(S(=O)(=O)c2ccc(C)cc2)CC1)C(C)C (stereo not given)	-13	110
Cc1ccc(-c2nnc(NC(=O)c3ccc4c(c3)OCCO4)o2)c(C)c1	/	64
Cc1ccc(C=Nc2ccc(C(N)=O)cc2)s1	15	80
N#C/C(=C\c1ccc(-c2cc(C(F)(F)F)ccc2Cl)o1)C(=O)O	-5	96
COc1ccc2nc3oc(C(=O)NCCc4ccc(Cl)cc4)cc3cc2c1	8	/
C[N+](C)(CCOc1ccccc1)Cc1ccccc1	/	92
C=CC1=C(C(=O)O)N2C(=O)[C@@H](NC(=O)C(=NOCC(=O)O)c3csc(N)n3)[C@H]2SC1	/	-0.2*
CO[C@@]1(NC(=O)C(C(=O)O)c2ccc(O)cc2)C(=O)N2C(C(=O)O)=C(CSc3nnnn3C)CO[C@@H]21 (stereo not given in full)	/	88
NC(=O)/C=C/C(=O)Nc1ccccc1Cl	/	21
SMILES	Sa helicase inh	Sa growth inh
CN(CC1COc2ccccc2O1)C(=O)/C=C/c1ccc(S(=O)(=O)NCc2ccco2)cc1 (stereo not given)	13	79
Cc1cc(O)c(Cc2cc(Cl)c3cccnc3c2O)c(=O)o1	17	4.0*
CCN(C(=O)CSc1nnc(-c2ccccc2)c(-c2ccccc2)n1)C1CCS(=O)(=O)C1 (stereo not given)	-7	101
CC(C)Cn1c(=S)[nH]c2scc(-c3cccs3)c2c1=O	9	8.9*
O=C1c2ccccc2C(=O)c2c1oc1c3c(ccc21)OCN(C1CCCC1)C3	32	97
O=C(Nc1ccncc1)c1ccc(Oc2cc(Cl)cc(Cl)c2)o1	/	4.9*
C=CCn1c(-c2ccncc2)nn(CN2CCCC(C(=O)OCC)C2)c1=S (stereo not given)	18	94
CCn1c(C2CC(=O)N(CCc3ccccc3)C2)nc2ccccc21 (stereo not given)	16	101
CCC(=O)N(C)C1CCS(=O)(=O)C1 (stereo not given)	5	84
Cc1ccc(NC(=O)c2ccn(C(=O)Nc3cccc(Cl)c3)n2)cc1	17	45*
Cc1ccc2cccc(OC(=O)c3ccc(Br)o3)c2n1	-23	0.3*
O=C(OC[C@@H]1CCCN2CCCCC12)c1ccccc1 (stereo not given in full)	9	93
CN(C)C=Nc1ccc(S(=O)(=O)c2ccc(N=CN(C)C)cc2)cc1	-14	91
CCN(CC)CC(=O)Nc1sc2c(c1C#N)CCCC2	-1	115
O=C(Nc1cccc(Cl)c1)c1c(NC(=O)C(F)(F)F)sc2c1CCCC2	/	-1.2*
CCN1/C(=C/c2ccc3cc(C)ccc3[n+]2C)Sc2cc(OC)ccc21	-26	-1.5*
O=C(Nc1nnc(C2CC2)o1)c1ccc(S(=O)(=O)N2CCCCC2)cc1	5	12
CC(=O)NCCCCCCNC(C)=O	/	21*
NC(=O)C1CCCN1c1cnn(Cc2ccccc2)c(=O)c1Cl (stereo not given)	-1	106
Cc1ccccc1CS(=O)(=O)c1ncc(Cl)c(C(=O)Nc2nnc(C(C)C)s2)n1	/	5.7*
COCCN(C(=O)c1noc2c1CCCCC2)C1CCN(C(C)=O)CC1	32	101
CCc1cc(=O)oc2c(C)c3occ(C)c3cc12	-20	91
CCN1/C(=C/C=C2\SC(=S)N(C)C2=O)Oc2ccccc21	-14	88
O=C1CN(C(=O)C2CC2)CCN1	18	/
Cn1nnnc1SCC1=C(C(=O)O)N2C(=O)C(NC(=O)C(O)c3ccccc3)C2SC1 (stereo not given)	/	-0.5*
COC(=O)c1ccc2[nH]c3c(c2c1)CCCC3	10	83
CC[C@H]1OC(=O)[C@H](C)[C@@H](O[C@H]2C[C@@](C)(OC)[C@@H](O)[C@H](C)O2)[C@H](C)[C@@H](O[C@@H]2O[C@H](C)C[C@H](N(C)C)[C@H]2O)[C@](C)(O)C[C@@H](C)/C(=N/OCOCCOC)[C@H](C)[C@@H](O)[C@]1(C)O	/	-0.5*
CCN(C(=O)CSc1nc(C)cc(C)c1C(N)=O)C1CCS(=O)(=O)C1 (stereo not given)	6	-1.2*
CS(=O)(=O)c1ccc([C@@H](O)[C@@H](COC(=O)CN)NC(=O)C(Cl)Cl)cc1	/	52
